Among all 63,000 compounds or so, about 1,100 (1.7%) were called active. This is one part of a sample in which actives are shown more often than they occur.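 How the source made its calls: active means compounds whose percent cytotoxicity in the single-dose primary screen, scaled between solvent and toxic-drug controls, exceeds 50; inactive means the rest.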 Entries with a potency or affinity are not part of this list.
Assay: viability loss of HPDE-C7K cells – cell-based, fluorescence, HTS, primary screen (AID 431);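 further: 0% = DMSO solvent wells and 100% = doxorubicin-treated wells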
Details: HPDE-C7K KRASV12 cells, Alamar Blue viability, 48 h; at 10 µM; active compounds read high
With `CN1CCN(C2=Nc3ccccc3Oc3ccc(Cl)cc32)CC1` the cytotoxicity was -3.2% (inactive).
In the case of `Cc1nc(-c2c(-c3ccc(O)cc3O)noc2C(F)(F)F)cs1`, the cytotoxicity is reported as 1.3% (inactive).
With `Cc1ccc(S(=O)(=O)c2cc3c(=O)n4ccccc4nc3n(Cc3ccco3)c2=N)cc1` the cytotoxicity was 30.2% (inactive).
For `CSCc1nnc(NC(=O)c2ccc(S(=O)(=O)N(CC(C)C)CC(C)C)cc2)o1`, the cytotoxicity was 57.2% (active).
In the case of `CCOc1cc(N2CCOCC2)c(OCC)cc1NC1=NCCCCC1`, the cytotoxicity is reported as -3.3% (inactive).
With `COc1ccc(-n2c(NC(=O)c3ccco3)c(C#N)c3nc4ccccc4nc32)cc1` the cytotoxicity was 9.7% (inactive).
With `CCCCCCOc1ccc(C(=O)n2cnc(N)n2)cc1` the cytotoxicity was 82.6% (active).
For `O=C(CSc1nnc(-c2ccccn2)n1Cc1ccccc1)N1CCCC1`, the cytotoxicity was -3% (inactive).
With `Cc1ccc(NC(=O)CN2C(=O)COc3ccc(C)cc32)nc1` the cytotoxicity was 5.6% (inactive).
With `CS(=O)(=O)c1ccc2nc(NC(=O)CC3CCCC3)sc2c1` the cytotoxicity was -9% (inactive).
With `CC1CCc2nc(NC(=O)CN3CCN(Cc4ccc5c(c4)OCO5)CC3)sc2C1` (centres undefined) the cytotoxicity was 56.9% (active).
For `CC(=O)N1CC2(C)CN(C(C)=O)CC(C)(C1)C2O` (centres undefined), the cytotoxicity was 1.7% (inactive).
For `Cc1ccc(-c2cc(-c3ccccc3Cl)[nH]n2)c(O)c1`, the cytotoxicity was 59.5% (active).
For `Cc1cc2c(N=O)c(NO)ccc2[nH]1`, the cytotoxicity was 79.2% (active).
With `Cc1nc2ccc(C(=O)c3ccccc3)cc2[nH]1` the cytotoxicity was 1.1% (inactive).
For `CNCCCC12CCC(c3ccccc31)c1ccccc12`, the cytotoxicity was 73.1% (active).
In the case of `CC(C)Sc1ncnc2c1oc1ccccc12`, the cytotoxicity is reported as -7.4% (inactive).
With `Cc1cc(C)c2c(CC(=O)NCc3ccco3)coc2c1` the cytotoxicity was 5.6% (inactive).
With `COc1ccccc1C1CC(=O)Nc2cc3c(cc21)OCCO3` (centres undefined) the cytotoxicity was 63.8% (active).
In the case of `Cc1cc(C(=O)CSc2nnc(-c3ccccc3)n2C)c(C)n1C`, the cytotoxicity is reported as 16.6% (inactive).
With `CCOC(=O)Cc1nnc2c(Nc3ccccc3F)nc3nonc3n12` the cytotoxicity was 53.8% (active).
In the case of `O=C1NCCCC2c3c(cc(Br)c(O)c3Br)OC12N1CCOCC1` (centres undefined), the cytotoxicity is reported as -3.5% (inactive).
For `O=C(Nc1ccccc1N1CCN(C(=O)c2ccccc2)CC1)c1cc2ccccc2o1`, the cytotoxicity was -7.4% (inactive).
With `CCc1cc2c(N3CCN(c4nnc(CC)s4)CC3)ncnc2s1` the cytotoxicity was 19.4% (inactive).
For `C=CCOc1ccccc1CNn1nnnc1N`, the cytotoxicity was -4.5% (inactive).
With `C=CCOC(=O)CC(NC(=O)c1ccccc1)c1ccccc1` (centres undefined) the cytotoxicity was -11.4% (inactive).
In the case of `CCOC(=O)c1cnn(-c2ccccc2)c1NC(=O)c1cccs1`, the cytotoxicity is reported as 0.1% (inactive).
For `O=S(=O)(NCCc1ccccn1)c1ccc(F)c(F)c1`, the cytotoxicity was -21.4% (inactive).
With `COc1ccc(C2/C(=C(/O)c3ccc(C)cc3)C(=O)C(=O)N2C)cc1` (centres undefined) the cytotoxicity was -6.1% (inactive).
In the case of `O=C(NCCc1ccccc1)c1cnn2c(C(F)F)cc(C3CC3)nc12`, the cytotoxicity is reported as 6.9% (inactive).
For `Cn1c(=O)c2c(nc(Oc3ccc4c(c3)OCO4)n2Cc2ccc(Cl)cc2)n(C)c1=O`, the cytotoxicity was 12.9% (inactive).
In the case of `CCCCC(=O)Nc1cccc2c1C(=O)N(c1ccccc1)C2=O`, the cytotoxicity is reported as -0.9% (inactive).
For `COc1ccccc1-c1nnc(SCC(=O)Nc2c(Cl)cccc2Cl)o1`, the cytotoxicity was -1% (inactive).
In the case of `COc1ccc2[nH]c3c(N4CCN(Cc5ccc6c(c5)OCO6)CC4)ncnc3c2c1`, the cytotoxicity is reported as 53.7% (active).
For `O=C(Cn1c(=O)n2ncnc2c2c3c(sc21)CCCC3)c1ccccc1`, the cytotoxicity was -20.6% (inactive).
In the case of `Cc1ccc(Cl)cc1NC(=O)CC(O)(C(F)(F)F)C(F)(F)F`, the cytotoxicity is reported as 57.3% (active).
For `CCN(CC)CCNc1nc2c(c(=O)[nH]c(=O)n2C)n1CC(O)COc1ccc(Cl)cc1Cl` (centres undefined), the cytotoxicity was 10.6% (inactive).
In the case of `c1ccc(-c2nc(-n3ccnc3)nc(-n3ccnc3)n2)cc1`, the cytotoxicity is reported as 19.8% (inactive).
With `O=c1/c(=C\c2cccnc2)sc2nc3ccccc3n12` the cytotoxicity was -13.6% (inactive).
For `COc1ccc(N2CC(O)=C(c3nc4ccccc4s3)C2=N)c(OC)c1`, the cytotoxicity was 11.5% (inactive).
In the case of `Cc1cc(NS(=O)(=O)c2ccc(NC(=O)Nc3ccccc3)cc2)no1`, the cytotoxicity is reported as -21% (inactive).
For `Cn1c(SCc2cc(=O)n3cc(Br)ccc3n2)nnc1C1COc2ccccc2O1` (centres undefined), the cytotoxicity was -2.9% (inactive).
With `CC(=O)C1=C(C)NC(SCC(=O)c2ccc(F)cc2)=C(C#N)C1c1ccco1` (centres undefined) the cytotoxicity was 90.5% (active).
With `COCCOC(=O)C1=C(C)NC2=C(C(=O)CCC2)C1c1ccc(N(C)C)cc1` (centres undefined) the cytotoxicity was 3% (inactive).
With `Cc1ccc(Nc2nc(CSc3nnnn3-c3ccccc3)cc(=O)[nH]2)cc1` the cytotoxicity was 23.4% (inactive).
In the case of `CCCn1nc(NC(=O)c2cccs2)c2cc3cc(OC)ccc3nc21`, the cytotoxicity is reported as -25.3% (inactive).
For `CC(=O)c1cc2c(cc1NC(=O)CSc1nnc(C)s1)OCO2`, the cytotoxicity was 11.3% (inactive).
With `COc1cc(NC(=O)Nc2ccccc2OC)c(OC)cc1NC(=O)CN1CCCCC1` the cytotoxicity was 48.5% (inactive).
For `COCCNC(=O)CSc1nc(-c2ccc(OC)c(OC)c2)cc(C(F)(F)F)n1`, the cytotoxicity was -8.7% (inactive).
With `COc1ccc(-c2nc(CS(=O)CC(=O)NCc3ccco3)c(C)o2)cc1OC` (centres undefined) the cytotoxicity was 1.1% (inactive).
With `Cc1ccc(S(=O)(=O)NCCC(=O)Nc2nnc(C3CC3)s2)cc1C` the cytotoxicity was 5.5% (inactive).
In the case of `COc1ccccc1OCc1ccc(C(=O)n2nc(C)c(Cl)c2C)o1`, the cytotoxicity is reported as -1.6% (inactive).
For `Cc1onc(-c2c(F)cccc2Cl)c1C(=O)NCCc1ccc(S(N)(=O)=O)cc1`, the cytotoxicity was -7.2% (inactive).
In the case of `COc1ccc(NC(=O)Cn2nnc(-c3ccccc3NC(=O)c3cccs3)n2)cc1`, the cytotoxicity is reported as 9.5% (inactive).
With `CCOC(=O)c1[nH]c2ccc(C)cc2c1N=C(C)N(C)C` the cytotoxicity was 70% (active).
With `CC(C)(C)c1cc(NC(=O)c2cccnc2)no1` the cytotoxicity was -7.8% (inactive).
With `Cc1ccc(-c2csc3ncnc(-n4nc(C)cc4N)c23)cc1` the cytotoxicity was -8.1% (inactive).
With `Cc1csc(NC(=O)C(Cc2ccccc2)n2cccc2)n1` (centres undefined) the cytotoxicity was 15% (inactive).
In the case of `CN1CCN(S(=O)(=O)c2ccc(NC(=O)c3ccc(Br)o3)cc2)CC1`, the cytotoxicity is reported as -14.1% (inactive).
